PDI inh: PDI (human) enzyme inhibition. inhibition, % at 10 µM. 350,000 compounds, 0.052% hits. P07237. PDI insulin aggregation turbidity, A650, 90 min;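 active means mean inhibition across replicates of 30% or more, whatever share of single replicates reach that level; inconclusive means mean inhibition below 30% while every single replicate reaches 30%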
Glyco luc inh: blocks N-linked glycosylation in D54 reporter cells | D54 ERlucT glycosylation luciferase reporter, 24 h; percent of 100 nM tunicamycin response | reporter increase, % at 12.5 µM | 360,000 compounds, 0.23% hits | AID 588692;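 active means mean luciferase reporter signal, scaled so untreated is 0 and the glycosylation-blocking control 100, at or above a set limit in every replicate; inconclusive means mean reaches the limit but not every replicate does; inactive means mean below the limit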;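 further: luciferase carries N-glycosylation sites so blocking glycosylation raises the light; 0% = median of neutral control wells and 100% = median of 100 nM tunicamycin wells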
ERp5 inh: blocks human ERp5 reductase activity on insulin. AID 651711. ERp5 insulin aggregation, absorbance 650 nm, 90 min. inhibition, % at 9.99 µM. Q15084. 350,000 compounds, 0.05% hits;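 active means mean replicate inhibition above about 25%, with every replicate also reaching it, limit read from the data, passing the limit was not always enough; inconclusive means only one of those two criteria met; inactive means neither criterion met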
Target sequence (Q15084 whole entry, looked up): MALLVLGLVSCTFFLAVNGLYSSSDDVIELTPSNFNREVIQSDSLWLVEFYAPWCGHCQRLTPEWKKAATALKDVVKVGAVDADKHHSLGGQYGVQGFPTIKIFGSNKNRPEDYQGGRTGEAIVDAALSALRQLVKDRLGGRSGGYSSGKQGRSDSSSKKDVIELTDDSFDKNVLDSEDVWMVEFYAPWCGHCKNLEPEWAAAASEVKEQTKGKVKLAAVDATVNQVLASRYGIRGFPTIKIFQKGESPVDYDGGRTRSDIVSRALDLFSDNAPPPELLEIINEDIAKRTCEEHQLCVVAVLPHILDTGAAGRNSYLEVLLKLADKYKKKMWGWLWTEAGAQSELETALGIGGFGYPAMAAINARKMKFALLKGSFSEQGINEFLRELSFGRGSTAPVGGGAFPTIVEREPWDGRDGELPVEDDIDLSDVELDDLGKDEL
Vif imaging: blocks HIV Vif function; HEK293T cells, Vif self-association by quenched fluorescence, imaging, 24 h; inhibition, % at 7.49 µM; 340,000 compounds, 0.35% hits; AID 602346; in the data active means inhibition above about 50%, passing the limit was not always enough; inconclusive means no clear call, values can overlap the other calls; inactive means below about 31%
PvdQ acylase: P. aeruginosa PvdQ acylase inhibition. purified PvdQ acylase, fluorescence plate reader. inhibition, % at 10 µM. 340,000 compounds, 0.063% hits. AID 488965; in the data active means inhibition above about 30%, passing the limit was not always enough; inconclusive means no clear call, values can overlap the other calls;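 further: 0% = vehicle neutral wells and 100% = reference inhibitor wells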
* = called active by the depositor; ? = inconclusive; · = no result shown; + = active, no number. A selection: hits, their analogues and other compounds. The true share with any hit is near 0.56%.

SMILES	PDI inh	Glyco luc inh	ERp5 inh	Vif imaging	PvdQ acylase
Cc1ccc(NC(=O)CC2SC(=NCC3CCCO3)NC2=O)cc1Cl (stereo not drawn)	7	-1	·	87*	-2
O=c1c2ccccc2nc(/C=C/c2ccc([N+](=O)[O-])o2)n1CCCO	9	-14	·	+	4
Cc1ccc(NCc2ccc(Cl)nc2)c(NCc2ccc(Cl)nc2)c1	8	1	1	11	-10
O=C(c1ccccc1)c1ccccc1N1C(=O)C=CC1=O	6	-11	6	17	-17
N#Cc1c(-c2ccccc2)cc(-c2ccccc2)[nH]c1=O	12	-5	1	-5	-11
O=C(Nc1ccc2c(c1)OCCO2)C(c1ccnc2ccccc12)n1c(=O)c(-c2ccco2)nc2ccccc21 (stereo not drawn)	·	·	8	·	·
Nc1ccc(S(=O)(=O)c2ccc(N)nc2)cc1	-17	-2	6	57*	·
Nc1c(C(=O)O)cnc2nc(N3CCOCC3)nn12	-3	4	8	-1	-4
COC(=O)C1=C(C)N(C)C(=NCc2ccc(OC)cc2)NC1c1ccccc1 (stereo not drawn)	·	·	0	·	·
CC(=O)N1CCN(c2ccc([N+](=O)[O-])c(NCc3cccnc3)c2)CC1	1	1	6	-7	9
Cc1cccc(NC(=O)C(C)n2cc([N+](=O)[O-])cn2)n1 (stereo not drawn)	6	0	-2	-3	-15
COc1ccc(NC(=O)c2cn(-c3ccccc3)nc2-c2ccncc2)cc1	-5	-2	0	-2	-1
NC(=O)c1sc2nc(-c3ccccc3)ccc2c1N	0	6	-3	61*	-8
Cc1ccc(SCC(=O)NCc2ccc(F)cc2)cc1	-3	1	2	5	-15
CCc1cc2c(=O)c(Oc3ccccc3)c(C)oc2cc1O	0	-1	·	-2	-4
CC(=O)Nc1ccc(S(=O)(=O)NCC(=O)OCC(=O)NC(=O)C2CCCCC2)cc1	2	-2	·	8	3
CN1C2=CC=CC=CC2=[N+](C)C12C([N+](=O)[O-])=CC(=[N+]([O-])[O-])C=C2[N+](=O)[O-] (stereo not drawn)	-46	29*	2	·	-11
N#C/C(=C\c1ccccn1)c1nc2ccccc2s1	-3	18	0	·	-2
COc1ccc(CNC(=O)c2ccc[nH]2)cc1	3	-1	4	60*	-5
ClCc1nc2ccccc2c2ccccc12	-9	63*	-5	-2	-7
COc1ccccc1N(CC(=O)N/N=C/c1ccc(OCC(=O)NCc2ccco2)cc1)S(=O)(=O)c1ccc(C)cc1	-2	-9	·	8	2
O=C(CC[C@H]1O[C@@H](n2ccc(=O)[nH]c2=O)[C@H](O)[C@@H]1O)N1CCN(Cc2cccc3ccccc23)CC1	·	1	-5	0	·
c1ccc2c(c1)CNC1(CCCCC1)C2	7	1	·	6	-7
Cn1nnnc1Sc1ncnc2scc(-c3ccc(F)cc3)c12	0	-14	·	52*	-9
CN(C(=O)C1CC1)c1ccccc1	5	1	4	-2	·
SMILES	PDI inh	Glyco luc inh	ERp5 inh	Vif imaging	PvdQ acylase
O=C(c1cc(Cl)c(=O)n(Cc2ccccc2)c1)N1CCOCC1	2	1	·	62*	-14
O=c1c2ccccc2nc(/C=C/c2ccc([N+](=O)[O-])cc2)n1CCCO	2	1	·	5	-5
CCCn1nnnc1SCC(=O)N1CCCCC1	7	0	5	57*	-9
Fc1ccccc1CNc1cc(Cl)cc(Cl)c1	-1	1	·	119*	10
Oc1ccc(C(=S)N2CCCC2)cc1	-4	1	4	1	-15
Brc1ccc(C2=Nn3c(nnc3-c3n[nH]c4c3CCC4)SC2)cc1	-3	42*	·	13	-14
O=C1C2C3C=CC(C4CC34)C2C(=O)N1CCc1ccccc1 (stereo not drawn)	2	1	·	19	1
COc1ccc(OC)c(Nc2cc3ccccc3c(=O)[nH]2)c1	-10	33*	5	-2	0
Cc1ccc(S(=O)(=O)N2CCN(C(=O)c3n[nH]c(=O)c4ccccc34)CC2)c(C)c1	-6	1	-2	53*	8
CN1CCN(C(=O)c2cc3ccccc3oc2=O)CC1	2	2	·	·	-6
O=C1CCCN1CCCNc1nc(NCc2ccccc2)nc2ccsc12	-5	38*	-2	·	·
COC(=O)c1cc(C)nc2c1C(=O)C(=O)C=C2N1CCOCC1	2	-20	63*	-8	5
COc1ccc2c3c([nH]c2c1)[C@H](CO)N(Cc1nccs1)CC31CN(C(=O)C2CCCCC2)C1	·	·	4	·	·
CCCCn1c(N)c(N(CCOC)C(=O)c2cc(CC)c(C)s2)c(=O)[nH]c1=O	0	4	15	-4	1
CC(C)CC#Cc1ccc2c(c1)O[C@@H](CN(C)C(=O)c1ccccn1)[C@@H](C)CN([C@@H](C)CO)S2(=O)=O	·	·	45*	·	·
COc1ccc(-c2ccc3c(c2)c(-c2cccs2)c(-c2cc(OC)cc(OC)c2)n3C)cc1	-8	-2	1	0	-2
CC(C)CNC(=S)NC1CCCC1	7	2	·	63*	-17
CC(C)N(C(=O)[C@H]1C[C@H](CC(=O)NCCN2CCOCC2)C(=O)N2CCc3c([nH]c4cc(CCC(=O)N(C)C)ccc34)[C@]12C)C(C)C	9	2	5	103*	-16
COc1ccc(C(=O)N2CCC(NC(=O)C(Cc3ccccc3OC)NC(C)=O)CC2)cc1 (stereo not drawn)	-1	5	1	3	3
COc1ccc(OC)c(COC(=O)c2cc([N+](=O)[O-])ccc2N2CCOCC2)c1	-11	7	21	-24	-9
C=CCCCOc1ccc(C(=O)O)cc1	-2	4	·	58*	-18
CCc1cc(=O)oc2c(CN3CCN(C)CC3)c(O)ccc12	1	1	3	·	-6
COCCNC(=O)CSc1nc2cc3c(cc2c(=O)n1CCCC(=O)NCc1ccc(OC)cc1)OCO3	-9	1	-3	-2	0
CCc1cccc(CC)c1NC(=O)/C(C#N)=C/c1ccccc1C(F)(F)F	8	69*	·	1	-12
CCN(CC)CCCNc1ccc2ncn3c4ccc(O)cc4c(=O)c1c23	-4	81*	4	·	-3
COc1cc(OC)cc(-c2c(-c3cccs3)c3cc(-c4ccc(C(N)=O)cc4)ccc3n2C)c1	-8	-5	·	112*	-5
CCCOc1ccc(-c2c(C(=O)N/N=C/c3ccc(C)cc3)nnn2-c2nonc2N)cc1	0	2	3	54*	·
COc1ccc(Nc2ccc(N3C(=O)CCC3=O)cc2[N+](=O)[O-])cn1	-1	-1	-2	2	-8
Cc1cc(=O)oc2cc(OCc3cc4c(cc3Cl)OCO4)ccc12	-5	2	·	40*	-5

Screening data (PubChem)
